Results taken from PubChem BioAssay AID1159580 (chemical genetic matrix, 2015).
“And” between values parts separate entries of the source, which are not always exact repeats. Identical values can stand only once. The whole screen tested about 5,500 compounds, of which about 2,000 (36%) were called active. Another 18% or so got no clear call; they are omitted. The list shows a part of the results. A number with no mark means an inactive call. Cut-off read from the data, not from the text of the source: active = normalized growth mostly below about 0.91 (no sharp cut-off); inconclusive = no clear call, values can overlap the other calls; inactive = mostly above about 0.92.

Experiment: chemical genetic growth profiling, strain panel (AID 1159580);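 note: tested at 20 µM; growth read once vehicle control cultures reached saturation at 30 °C; 1 = growth at the plate median or of vehicle wells; lower values mean less growth of the strain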
Conditions: S. cerevisiae deletion strains, growth OD

## C=CCc1ccc(O)c(OC)c1
Locus YAL013W, strain DEP1, hits give low values
  normalized growth: 0.971
Locus YAL021C, strain ccr4, hits give low values
  normalized growth: 1.01
Locus YAL026C, strain drs2, hits give low values
  normalized growth: 1
Locus YAL030W, strain snc1, hits give low values
  normalized growth: 0.989
Locus YBL061C, strain skt5, hits give low values
  normalized growth: 0.986
Locus YBR009C, strain hhf1, hits give low values
  normalized growth: 1.02
Locus YBR021W, strain FUR4, hits give low values
  normalized growth: 1.05
Locus YBR023C, strain chs3, hits give low values
  normalized growth: 1
Locus YBR171W, strain sec66, hits give low values
  normalized growth: 0.994
Locus YBR229C, strain ROT2, hits give low values
  normalized growth: 0.94
Locus YBR231C, strain swc5, hits give low values
  normalized growth: 0.907 (active)
Locus YBR279W, strain paf1, hits give low values
  normalized growth: 0.997
Locus YCL011C, strain gbp2, hits give low values
  normalized growth: 1.01
Locus YCL016C, strain dcc1, hits give low values
  normalized growth: 1.01
Locus YCL029C, strain bik1, hits give low values
  normalized growth: 0.949
Locus YCL061C, strain MRC1, hits give low values
  normalized growth: 1.01
Locus YCL069W, strain vba3, hits give low values
  normalized growth: 0.993
Locus YCR088W, strain abp1, hits give low values
  normalized growth: 0.984
Locus YDL005C, strain med2, hits give low values
  normalized growth: 1.01
Locus YDL035C, strain GPR1, hits give low values
  normalized growth: 0.992
Locus YDL040C, strain nat1, hits give low values
  normalized growth: 0.98
Locus YDL074C, strain BRE1, hits give low values
  normalized growth: 0.967
Locus YDL101C, strain DUN1, hits give low values
  normalized growth: 0.961
Locus YDL185W, strain tfp1, hits give low values
  normalized growth: 0.975
Locus YDL192W, strain arf1, hits give low values
  normalized growth: 0.896 (active)
Locus YDR001C, strain nth1, hits give low values
  normalized growth: 0.982
Locus YDR069C, strain doa4, hits give low values
  normalized growth: 1
Locus YDR101C, strain arx1, hits give low values
  normalized growth: 0.947
Locus YDR137W, strain rgp1, hits give low values
  normalized growth: 0.978
Locus YDR150W, strain NUM1, hits give low values
  normalized growth: 0.938
Locus YDR159W, strain sac3, hits give low values
  normalized growth: 0.949
Locus YDR162C, strain NBP2, hits give low values
  normalized growth: 0.967
Locus YDR195W, strain ref2
  normalized growth: 0.925
Locus YDR297W, strain sur2, hits give low values
  normalized growth: 0.988
Locus YDR318W, strain mcm21, hits give low values
  normalized growth: 0.925
Locus YDR334W, strain swr1, hits give low values
  normalized growth: 0.983
Locus YDR335W, strain msn5, hits give low values
  normalized growth: 0.996
Locus YDR388W, hits give low values
  normalized growth: 0.944
Locus YDR392W, strain spt3, hits give low values
  normalized growth: 0.841
Locus YDR502C, strain sam2, hits give low values
  normalized growth: 0.956
Locus YEL003W, strain gim4, hits give low values
  normalized growth: 0.994
Locus YEL037C, strain rad23, hits give low values
  normalized growth: 0.989
Locus YEL061C, strain CIN8 (second series), hits give low values
  normalized growth: 0.992
Locus YEL061C, strain CIN8, hits give low values
  normalized growth: 0.923 (active)
Locus YER015W, strain faa2, hits give low values
  normalized growth: 0.995
Locus YER016W, strain bim1, hits give low values
  normalized growth: 0.994
Locus YER110C, hits give low values
  normalized growth: 0.908
Locus YER111C, strain swi4, hits give low values
  normalized growth: 0.996
Locus YER155C, strain BEM2 (second series), hits give low values
  normalized growth: 0.789 (active)
Locus YER155C, strain BEM2, hits give low values
  normalized growth: 0.93
Locus YER167W, strain BCK2, hits give low values
  normalized growth: 0.911
Locus YFR010W, strain ubp6, hits give low values
  normalized growth: 0.999
Locus YGL078C, strain dbp3, hits give low values
  normalized growth: 0.984
Locus YGL086W, strain mad1, hits give low values
  normalized growth: 0.942
Locus YGL167C, strain pmr1, hits give low values
  normalized growth: 0.984
Locus YGL173C, strain kem1, hits give low values
  normalized growth: 1
Locus YGL227W, strain vid30, hits give low values
  normalized growth: 0.994
Locus YGL240W, strain doc1, hits give low values
  normalized growth: 0.955
Locus YGL248W, strain PDE1, hits give low values
  normalized growth: 0.937
Locus YGL253W, strain hxk2, hits give low values
  normalized growth: 0.994
Locus YGR078C, strain PAC10, hits give low values
  normalized growth: 0.929
Locus YGR135W, strain pre9, hits give low values
  normalized growth: 0.926
Locus YGR252W, strain gcn5, hits give low values
  normalized growth: 1.19
Locus YHR013C, strain ard1, hits give low values
  normalized growth: 0.997
Locus YHR027C, strain rpn1, hits give low values
  normalized growth: 1
Locus YHR030C, strain SLT2, hits give low values
  normalized growth: 0.942 and 0.988
Locus YHR079C, strain IRE1 (second series), hits give low values
  normalized growth: 0.927
Locus YHR079C, strain IRE1, hits give low values
  normalized growth: 0.975
Locus YHR094C, strain hxt1, hits give low values
  normalized growth: 0.939
Locus YHR129C, strain ARP1, hits give low values
  normalized growth: 0.931
Locus YHR142W, strain chs7, hits give low values
  normalized growth: 1.01
Locus YHR200W, strain rpn10, hits give low values
  normalized growth: 0.937
Locus YIL066C, strain RNR3, hits give low values
  normalized growth: 0.921
Locus YIL073C, strain SPO22, hits give low values
  normalized growth: 0.947
Locus YIL125W, strain kgd1, hits give low values
  normalized growth: 0.942
Locus YIR030C, strain dcg1, hits give low values
  normalized growth: 0.929
Locus YJL092W, strain hpr5, hits give low values
  normalized growth: 0.987
Locus YJL095W, strain BCK1 (second series), hits give low values
  normalized growth: 0.992
Locus YJL095W, strain BCK1, hits give low values
  normalized growth: 0.937 and 0.962
Locus YJL115W, strain asf1, hits give low values
  normalized growth: 0.982
Locus YJL129C, strain trk1, hits give low values
  normalized growth: 0.979
Locus YJL134W, strain LCB3, hits give low values
  normalized growth: 0.937
Locus YJL154C, strain vps35, hits give low values
  normalized growth: 0.996
Locus YJL164C, strain tpk1, hits give low values
  normalized growth: 1.02
Locus YJL166W, strain qcr8, hits give low values
  normalized growth: 1.03
Locus YJL168C, strain set2, hits give low values
  normalized growth: 0.929 (active)
Locus YJL187C, strain SWE1 (second series), hits give low values
  normalized growth: 0.978
